# Measurements published in PubChem BioAssay (NCI).
# Where “and” joins values, the source holds several entries; their conditions need not be identical. Equal values may be shown once. The panel holds about 83,000 compounds, 20% with a hit somewhere; the sample as a whole holds those more often.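 Activity criterion: percent growth below 10, measured after cells in 96-well plates were exposed to a single compound concentration for 48 hours.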 Calls of active or inactive are those of the source.
# Key:
# Experiment in all cases: NCI-60 one-dose screen, 48 h (100 = growth as untreated, 0 = no growth, -100 = all killed)
# Conditions in all cases: 10 µM unless noted
# [1] = tested on: HCT-15 colon
# [2] = tested on: HT29 colon
# [3] = tested on: SNB-75 CNS
# [4] = tested on: SNB-19 CNS
# [5] = tested on: PC-3 prostate
# [6] = tested on: SK-MEL-5 melanoma
# [7] = tested on: UACC-62 melanoma
# [8] = tested on: LOX IMVI melanoma
# [9] = tested on: SK-MEL-28 melanoma
# [10] = tested on: U251 CNS
Compound,growth [1],growth [2],growth [3],growth [4],growth [5],growth [6],growth [7],growth [8],growth [9],growth [10]
COc1cc2nc(N3CCN(C(=O)C4COc5ccccc5O4)CC3)nc(N)c2cc1OC (stereo unspecified),108% (inactive) and 97.5% (inactive) and 105% (inactive),71.4% (inactive) and 93.9% (inactive),71.3% (inactive) and 76.9% (inactive) and 92.7% (inactive),99.7% (inactive) and 96% (inactive) and 101% (inactive),91.7% (inactive) and 93.1% (inactive) and 110% (inactive),92.2% (inactive) and 86.6% (inactive) and 101% (inactive),102% (inactive) and 101% (inactive) and 103% (inactive),88% (inactive) and 94.2% (inactive) and 98.7% (inactive),99.9% (inactive) and 102% (inactive) and 107% (inactive),
c1ccc2cc(C[n+]3ccn(Cc4ccc5ccccc5n4)c3)ccc2c1,96.3% (inactive) and 101% (inactive),-30.7% (active) and 10.7% (inactive),18.9% (inactive) and 33.2% (inactive),13.3% (inactive) and 19.7% (inactive),4.09% (active) and 14.7% (inactive),-87.6% (active) and -67.9% (active),-1.09% (active) and 10.6% (inactive),-30.6% (active) and 20.1% (inactive),8.97% (active) and 41.2% (inactive),
O=C1c2ccccc2C(=O)N1/N=C/c1ccc2c(c1)OCO2,98.2% (inactive),94.3% (inactive),,93% (inactive),74.1% (inactive),105% (inactive),90.3% (inactive),100% (inactive),103% (inactive),99.8% (inactive)
c1ccc2c(CC3=NCCN3)cccc2c1,104% (inactive) and 106% (inactive),103% (inactive) and 96.3% (inactive),,107% (inactive) and 104% (inactive),103% (inactive) and 96.2% (inactive),92.7% (inactive) and 108% (inactive),108% (inactive) and 106% (inactive),91.9% (inactive) and 99.4% (inactive),109% (inactive) and 107% (inactive),94.6% (inactive) and 100% (inactive)
COc1ccc(S(=O)(=O)N2CCOCC2)cc1NC(=O)c1[nH]c(C)c2c1CCCCC2=O,104% (inactive) and 26.9% (inactive),112% (inactive) and 31.7% (inactive),101% (inactive) and 7.61% (active),98.7% (inactive) and 64.1% (inactive),46.4% (inactive),97.8% (inactive) and 70.9% (inactive),98.2% (inactive) and 33.3% (inactive),98.6% (inactive) and 23.5% (inactive),101% (inactive) and 62.5% (inactive),
Cc1ccc(S(=O)(=O)Nc2nc3ccccc3nc2Nc2ccc3nsnc3c2)cc1,32% (inactive) and 58.6% (inactive),47.5% (inactive) and 63.2% (inactive),,47.7% (inactive) and 47.6% (inactive),42.8% (inactive) and 27.3% (inactive),18.7% (inactive) and 13.7% (inactive),19% (inactive) and 12.8% (inactive),65.8% (inactive) and 47% (inactive),49.8% (inactive) and 51.6% (inactive),26.1% (inactive) and 40.1% (inactive)
O=C(Nc1cccc(Cl)c1)c1cc2ccccc2cc1O,16.3% (inactive) and 9.55% (active),104% (inactive) and 60.1% (inactive),45.7% (inactive) and 33.6% (inactive),13.2% (inactive),1.88% (active) and -4.44% (active),-14.7% (active) and -23.9% (active),13.8% (inactive) and 18.4% (inactive),25.3% (inactive) and 11% (inactive),35.7% (inactive) and 42% (inactive),
Cc1ccc(-c2noc(CC(=O)c3ccc([N+](=O)[O-])cc3)n2)cc1,98.3% (inactive),101% (inactive),94.6% (inactive),106% (inactive),98.6% (inactive),91.6% (inactive),91.1% (inactive),89.5% (inactive),105% (inactive),
CC1=NN(c2ccccc2)C(=O)C1C(=O)c1ccccc1 (stereo unspecified),108% (inactive),107% (inactive),103% (inactive),95.1% (inactive),87.9% (inactive),99.1% (inactive),99.2% (inactive),96.9% (inactive),101% (inactive),
CC(O)Cn1cnc2c1c(=O)n(C)c(=O)n2C (stereo unspecified),96.4% (inactive),109% (inactive),83.5% (inactive),104% (inactive),,101% (inactive),100% (inactive),87.1% (inactive),103% (inactive),
CCN(CC)CCNc1cc(-c2cccc(OC(F)(F)F)c2)nc2ccc(N3CCCC3)cc12,24.3% (inactive) and 3.13% (active) and 13.6% (inactive),10.9% (inactive) and -11.1% (active) and 1.35% (active),86.4% (inactive) and 51.9% (inactive),2.91% (active) and 15.2% (inactive) and 36.9% (inactive),-94.4% (active) and 7.18% (active) and 28.2% (inactive),-2.81% (active) and -88% (active) and 7.43% (active),-64.9% (active) and -73.2% (active) and -23.9% (active),-40.9% (active) and -59.6% (active) and -51.7% (active),-9.25% (active) and -32.5% (active) and 11% (inactive),
COc1ccc(-c2ncnc3c2ncn3C/C=C/CCl)cc1,61% (inactive) and 81.2% (inactive),84.6% (inactive) and 84.3% (inactive),128% (inactive) and 105% (inactive),87.8% (inactive) and 78.5% (inactive),83.8% (inactive) and 87% (inactive),85.7% (inactive) and 82.4% (inactive),76.6% (inactive) and 74% (inactive),54.2% (inactive) and 70.1% (inactive),98.4% (inactive) and 98.9% (inactive),
O=C(Cc1cccc2ccccc12)N/N=C/c1ccc2c(c1)CCC2,56.6% (inactive),62.4% (inactive),,92.1% (inactive),74.2% (inactive),80.6% (inactive),54.3% (inactive),69.6% (inactive),81.4% (inactive),69.9% (inactive)
CC(C)N=c1cc2n(-c3ccc(Cl)cc3)c3ccccc3nc-2cc1Nc1ccc(Cl)cc1,14.9% (inactive) and 21% (inactive) and 6.17% (active),0.808% (active) and 6.25% (active) and -28.1% (active),68.1% (inactive) and 53.7% (inactive) and 24.1% (inactive),49.1% (inactive) and 60.7% (inactive) and 36.4% (inactive),22.2% (inactive) and 29.7% (inactive) and 8.73% (active),4.95% (active) and 12% (inactive) and -72.9% (active),36% (inactive) and 34.9% (inactive) and 32.9% (inactive),-20.7% (active) and -48.6% (active) and -80.9% (active),67.7% (inactive) and 72.8% (inactive) and 57.9% (inactive),
CCOC(=O)C(CNc1ccccc1)C(=O)OCC,106% (inactive),105% (inactive),77.9% (inactive),91.2% (inactive),98.2% (inactive),100% (inactive),,101% (inactive),103% (inactive),
O=S1(=O)CC(Br)C(Br)C1 (stereo unspecified),49.1% (inactive) and 61.1% (inactive),27.7% (inactive) and 79% (inactive),100% (inactive) and 88.8% (inactive),98.7% (inactive) and 97.2% (inactive),86.3% (inactive) and 92.6% (inactive),93.2% (inactive) and 99.2% (inactive),86.5% (inactive) and 93.4% (inactive),81.3% (inactive) and 38.4% (inactive),80.8% (inactive) and 106% (inactive),
NC(=S)N/N=C(\c1ccc(Br)cc1)C1CC1,81.8% (inactive) and 82.9% (inactive),68.4% (inactive),,108% (inactive),84.1% (inactive) and 61.5% (inactive),100% (inactive) and 95.9% (inactive),98.4% (inactive),86.2% (inactive),102% (inactive) and 103% (inactive),93.2% (inactive)
